# In the supplement of paper PMC11417369:
# ± gives the standard deviation of the averaged measurements. Whole data set: some 25,000 sequences, median “ln(normalized median fluorescence intensity)” near 10, cut for the highest 2% near 12. Many of the other results were omitted from the sample, so the highest values are more common in it than they were.
# Tested on: PfAP2-G AP2 domain (GST-tagged)
# Assay: gcPBM binding intensity (ln(normalized median fluorescence intensity)); higher = stronger DNA binding
# Procedure, shortened: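 Alexa488 anti-GST antibody, scanned at 488 nm, detected GST-tagged P. falciparum DNA-binding domains that had been expressed in E. coli and incubated for 1 h on an Agilent 4 × 180k array. The array carried primer-extended double-stranded 36-bp intergenic genomic probes and negative controls. Binding intensity is the highest Masliner-normalised natural-log median intensity across replicate spots of either orientation of each probe.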
row,Sequence,gcPBM binding intensity (ln)
1,TTTTCTAAATAAATAGTGCATTTATTATATATACAT [GTGCAC_site9766],9.97 ± 0.13
2,ATATGAAAGGTGTACACACGCACACCCAAAAAAATA [CACACA_site2911],11.7 ± 0.95
3,ATATATATAATTTAAAGTACATATTTAAGAATGAAA [XGTACX_site2238],11.1 ± 0.67
4,AATATAAAAAAAAAATGTACATATTATATATATATA [XGTACX_site5113],11.1 ± 0.72
5,TATATTAATAATAAGTGTACATATATATATATTTTT [XGTACX_site288],11.3 ± 0.81
6,TATATGTGGGTTTTTTTTATGTGTTTTTCTTTTTTT [CACACA_negctrl_site936],10.2 ± 0.18
7,AATCAAAAAAAATGTTGTACGCCTAATTATAATTAA [XGTACX_site8906],11.6 ± 0.8
8,CAGAAATATTAATGCTGTACGGAATACATATATTTT [XGTACX_site539],10.9 ± 0.6
9,ATATATTTATATTTGTGTACATATTTATTATATTTA [XGTACX_site404],11.5 ± 0.67
10,ATTTATATTACAAAAAGTACACACATAAATAAATAC [XGTACX_site1827],11.6 ± 0.92
11,ATAAATTTTTAAACAGCACACATAAATATAATATAT [CACACA_site8691],10.06 ± 0.064
12,TACATACACAGACACACACACATATATATATATATA [CACACA_site3557],10.2 ± 0.38
13,AATATAAATAAAAACACACACACACCCATATATATA [CACACA_site2267],10.1 ± 0.32
14,TTAAAAAAAAAAAAAAGTACACACTTATAAAATATT [XGTACX_site1630],11.6 ± 0.91
15,ATATATATGTGTAAAAGTACATATATTTTGAAATAT [XGTACX_site4024],11.2 ± 0.79
16,TAGAAGCATTGACACACACACATACATACACATACA [CACACA_site6802],10.2 ± 0.26
17,TATATTTTTTTAAAAAGTACTTTGTATATATATATA [XGTACX_site1300],11.1 ± 0.83
18,ATAATCACAAATAATTGTACATTTTGTTATATATAT [XGTACX_site7704],10.8 ± 0.45
19,ATATATTTATATAGGTGTACATATTTTGCTATTCAA [XGTACX_site5199],11.6 ± 0.77
20,ACATATAAATTGTGTACACATATATATATATTTTTT [CACACA_site5946],11.8 ± 1

row,Sequence,gcPBM binding intensity (ln)
1,ATACATATAATATATGCATGTACCAATCAAATATAT [TGCATGCA_site192],10.5 ± 0.29
2,TGCTATAATTTATATACACACAAATATATACGCATA [CACACA_site4096],10 ± 0.14
3,ACATTCATAAAAAAAAGTACATTTTTTATAAAAGAA [XGTACX_site6197],11.4 ± 0.75
4,TATATTTTTTTTGTGCGTACATACCATTTTAATAAT [XGTACX_site2751],11.7 ± 0.8
5,TATATTTTATATTAGTGTACAAATTTCATTTTTCAT [XGTACX_site2204],11 ± 0.5
6,ATAATTATATATATATGTACATATTATATATATATA [XGTACX_site4526],11.2 ± 0.77
7,ATATGTATATATGTATGTACGTACAAATTGTTGTAA [XGTACX_site8832],11.7 ± 0.8
8,TATATATATATATGTTGTACTTTTAATTTAAATGTA [XGTACX_site4239],11.6 ± 0.94
9,TTATTAAAACAAAATGTACACACATATAATTTAATG [CACACA_site8193],11.3 ± 0.73
10,AAATTATTTCTTTGCGCATGTAGCTTTTATACTATT [TGCATGCA_site819],9.98 ± 0.16
11,TCATTTATTTTTCTTTGTACACAAAAGTTTTTATGT [XGTACX_site690],11.4 ± 0.9
12,TAGTTCCTCAAAAATTTCCTTTGTCATTTTATTCAC [GTGCAC_negctrl_site20],10.17 ± 0.085
13,AAAAATTTAAGTGGGGGTACATTTTTTTAACACCTT [XGTACX_site1093],11.6 ± 0.66
14,TATGTTTTTGAATGAGTGCATTAAAATAAAACATTT,10.2 ± 0.27
15,TTTTATTTTTTAGTAGTACACACTTTTTGTACCTTT [CACACA_site599],11.8 ± 1
16,ATATGAAATATATGTAGTACACATAATTAAAAGTAG [XGTACX_site6490],11.7 ± 0.86
17,ACCCATTGCTCACGTGCACACATAGAAAAATAATTC [CACACA_site4389],10.8 ± 0.58
18,TAAAATAAAAATTAAAGTACATATGTATATATATAT [XGTACX_site3984],11.1 ± 0.88
19,ATATATATATATAAATGTACATTGTGTGTTGTAAGA [XGTACX_site2434],10.8 ± 0.38
20,GTAGGTGTTTTTGGTTGTACATATAAATATATATAC [XGTACX_site3380],11.3 ± 0.8

row,Sequence,gcPBM binding intensity (ln)
1,TACAAAAAATTATGGAGTACATATATAATATACAAT [XGTACX_site1004],11.5 ± 0.88
2,AATTTTCAATAGTATACACACAATTCTATAAATATA [CACACA_site6650],9.84 ± 0.042
3,TAAAAATAGTATACAACACACGAGGGAAAATAAAGT [CACACA_site3837],10.34 ± 0.099
4,TTATATATTTATAAATGTACATATAATTTTTTTATA [XGTACX_site4696],11.1 ± 0.67
5,TGTGAAATAAAATTTGTACACACATATATATATATA [CACACA_site8093],11.1 ± 0.73
6,AAAATAAACCCAGACACACTCATTAAAAAATATCAT [CACACA_site5903],9.95 ± 0.099
7,TAAAAGTTCACCTGTACACACATATAAATATGTACA [CACACA_site6901],11.7 ± 0.85
8,ATAAATCATAAGGAGAGTACATAAATAAAATAATCA [XGTACX_site8825],11.2 ± 0.71
9,ATGTTTTATAAAAGGCGTACACATATGCTTAAGTAA [XGTACX_site6232],11.8 ± 0.94
10,TGTTATTATTTGTACACACACATATAGATCCTTGTT [CACACA_site7667],11.3 ± 0.83
11,TATGGAATAATACGCGTACACACATATATATATTAA [CACACA_site132],11.6 ± 0.93
12,CAACATTTGATAAACACACAGAAGTATAAATATATA [CACACA_site2365],10.24 ± 0.035
13,ATTAAAAAAAAAAAAAAAAAACAAAAAAAAAAAAAA [CACACA_negctrl_site1187],9.62
14,AATAAATATAGGTACACACACAAATATGTACATATC [CACACA_site6976],11.7 ± 0.92
15,CATTATTCATTTTGGATGCACTGACAGAAAAATGGT,10.4 ± 0.18
16,ACATATATATAAAGGTGTACACATATATATATATAT [XGTACX_site4779],11.7 ± 0.76
17,TATATATATACATATTGTACATATTACATGCTATTA [XGTACX_site1184],10.9 ± 0.64
18,AAATTACTTTCACAGTGTACTTGGAAAAAAAAAAGA [XGTACX_site1046],11.3 ± 0.8
19,AATATCTAAAATGTGTGTACATAATATTTTTAATAT [XGTACX_site3831],11.7 ± 1.1
